Measured values as given in ChEMBL document CHEMBL3433997, “St. Jude Leishmania screening dataset” (2016).

Assays:
Type in all cases: functional
[1] = target: Solute carrier family 2, facilitated glucose transporter member 1 (Homo sapiens) (UniProt P11166); experiment: ST_JUDE_LEISH: Cytotoxicity at 2uM final concentration against transgenic Leishmania Mexicana promastigotes LmGLUT1 that are glucose transport deficient and complemented with the human glucose transporter GLUT1. Activity is measured by DNA content using SYBR green in vitro
[2] = target: Hexose transporter 1 (Plasmodium falciparum) (UniProt O97467); experiment: ST_JUDE_LEISH: Cytotoxicity at 2uM final concentration against transgenic Leishmania Mexicana promastigotes LmPfHT that are glucose transport deficient and complemented with the Plasmodium falciparum hexose transporter. Activity is measured by DNA content using SYBR green in vitro
[3] = target: Glucose transporter (Leishmania mexicana) (UniProt O61059); experiment: ST_JUDE_LEISH: Cytotoxicity at 2uM final concentration against transgenic Leishmania Mexicana promastigotes LmGT2 that are glucose transport deficient and complemented with the L. Mexicana glucose transporter 2. Activity is measured by DNA content using SYBR green in vitro

Solute carrier family 2, facilitated glucose transporter member 1 (Homo sapiens), sequence (P11166 whole entry): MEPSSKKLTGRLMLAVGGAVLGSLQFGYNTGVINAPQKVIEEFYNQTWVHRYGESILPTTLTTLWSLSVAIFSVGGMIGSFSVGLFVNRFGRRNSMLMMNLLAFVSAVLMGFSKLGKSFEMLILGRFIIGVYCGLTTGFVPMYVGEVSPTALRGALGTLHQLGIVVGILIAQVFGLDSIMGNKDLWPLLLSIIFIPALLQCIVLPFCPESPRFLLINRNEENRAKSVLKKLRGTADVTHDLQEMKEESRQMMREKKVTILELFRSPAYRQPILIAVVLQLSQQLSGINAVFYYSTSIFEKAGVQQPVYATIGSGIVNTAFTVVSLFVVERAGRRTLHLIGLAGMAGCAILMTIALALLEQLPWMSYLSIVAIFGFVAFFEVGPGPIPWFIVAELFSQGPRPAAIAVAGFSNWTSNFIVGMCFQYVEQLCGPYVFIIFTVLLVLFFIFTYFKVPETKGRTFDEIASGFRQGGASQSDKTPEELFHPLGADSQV

## COc1ccc(CCNCCCCCCNCCc2ccc(Cl)c3ccccc23)cc1OC
[1]
  inhibition: 0.11%
[2]
  inhibition: 0.21%
[3]
  inhibition: 2.66%

## N#Cc1cncc(-c2nc3c(N4CCC(N5CCCC5)CC4)cccc3n2CCNCc2ccccc2)c1
[1]
  inhibition: 0.91%
[2]
  inhibition: 0.8%
[3]
  inhibition: 3.98%

## COc1ccc(CN2CCN(CC(=O)Nc3cc(Cl)ccc3-n3cncn3)CC2)cc1F
[1]
  inhibition: -1.01%
[2]
  inhibition: 1.82%
[3]
  inhibition: -0.67%

## COc1cc(NC(=O)/C=C/c2cc3ccccc3n2C)ccc1OCCN(C(C)C)C(C)C
[1]
  inhibition: 4.23%
[2]
  inhibition: 4.39%
[3]
  inhibition: 3.12%

## C[C@@H]1CC[C@H](NC(=O)[C@H](CC2CCCC2)NC(=O)N2CCNCC2)C(=O)CN1S(=O)(=O)c1ccccn1
[1]
  inhibition: 1.44%
[2]
  inhibition: 0.17%
[3]
  inhibition: -0.32%

## Fc1c(CNCC2CCN(CC3CCCCC3)CC2)cccc1C(F)(F)F
[1]
  inhibition: 4.53%
[2]
  inhibition: 3.93%
[3]
  inhibition: 5%

## COc1nc2c(CCN3CCC(NCc4ccc5c(c4)NCCO5)CC3)c(Cl)cnc2cc1F
[1]
  inhibition: 14.1%
[2]
  inhibition: 9.24%
[3]
  inhibition: 2.35%

## O=C(Cc1ccccc1)NC(CCN1CCC(N(C2CC2)S(=O)(=O)c2cccc(C(F)(F)F)c2)CC1)c1ccc(Cl)c(Cl)c1 (stereo not given)
[1]
  inhibition: 5.55%
[2]
  inhibition: 3.86%
[3]
  inhibition: 3.73%

## COc1ccc(NC(=O)[C@H](CC(C)C)Nc2cc(C)nc(NCCc3ccccc3OC)n2)cc1
[1]
  inhibition: 1.28%
[2]
  inhibition: 2.79%
[3]
  inhibition: 0.24%

## COc1ccc(NC(=O)c2ccc(OCCCCCCCOc3ccc(C(=O)Nc4ccc(OC)c(N5CCN(C)CC5)c4)cc3)cc2)cc1N1CCN(C)CC1
[1]
  inhibition: 0.98%
[2]
  inhibition: 0.63%
[3]
  inhibition: 1.11%

## CC(C)(C)c1ccc(-c2nnc(N)nc2N)cc1
[1]
  inhibition: 1.1%
[2]
  inhibition: 0.43%
[3]
  inhibition: 0.09%

## Cc1cc(CNCC(CCNc2cc(=O)c3ccccc3[nH]2)NCc2cc(Br)cc(Br)c2)oc1C (stereo not given)
[1]
  inhibition: 4.51%
[2]
  inhibition: 2.43%
[3]
  inhibition: 3.29%

## COc1cc(F)c2nccc([C@@H](O)CN3CCC(NCc4nc5cccc(F)c5[nH]4)CC3)c2c1
[1]
  inhibition: 6.27%
[2]
  inhibition: 0.25%
[3]
  inhibition: 3.66%

## CC(=O)N(Cc1nc(-c2cc(Cl)c(Cl)s2)cs1)c1c(C)cccc1C
[1]
  inhibition: 4.94%
[2]
  inhibition: 4.38%
[3]
  inhibition: 5.58%

## O=C(Nc1ccccc1)N(Cc1ccc(-c2cccc(CNC3CCCC3)c2)cc1)C1CCN(Cc2ccccc2)CC1
[1]
  inhibition: 0.97%
[2]
  inhibition: 1.4%
[3]
  inhibition: 1.42%

## CC(=O)N[C@H](C(=O)Nc1ccc(-c2ccc(-c3nc4cc(C(F)(F)F)ccc4[nH]3)cc2)cc1)C(C)C
[1]
  inhibition: 4.54%
[2]
  inhibition: 3.08%
[3]
  inhibition: 0.17%

## CCOc1ccc2nc(C)cc(N/N=C/c3ccccc3[N+](=O)[O-])c2c1
[1]
  inhibition: 33.1%
[2]
  inhibition: 26.4%
[3]
  inhibition: 33.9%

## Cc1c2ccc(N(C)c3ccnc(Nc4ccc5c(c4)nc(NC(C)C)n5C)n3)cc2nn1C
[1]
  inhibition: 0.46%
[2]
  inhibition: 1.01%
[3]
  inhibition: -1.42%

## Cc1cc(C2CCN(CCCCNC(=O)c3ccc(-c4ccc(C#N)cc4)cc3)CC2)c(C)cc1OCCO
[1]
  inhibition: 10%
[2]
  inhibition: 12.3%
[3]
  inhibition: 9.78%

## O=C(Nc1cccc(F)c1)NC1CCN(c2ccnc3cc(Cl)ccc23)C1 (stereo not given)
[1]
  inhibition: 2.72%
[2]
  inhibition: 2.74%
[3]
  inhibition: 4.22%

## CN1CCC(Oc2ccc(NC(=O)c3ccc4c(=O)n(Cc5ccccc5)cnc4c3)cc2Cl)CC1
[1]
  inhibition: 32.8%
[2]
  inhibition: 57.4%
[3]
  inhibition: 8.76%

## CCC[C@@H](/C=N/N(C)C(=O)OC(C)(C)C)NC(=O)[C@H](CC(C)C)NC(=O)c1cc2cccc(OC)c2o1
[1]
  inhibition: 3.02%
[2]
  inhibition: 3.92%
[3]
  inhibition: 0.27%

## Cc1ccc2[nH]c(-c3ccccc3Nc3ccnc4cc(-c5nccs5)ccc34)nc2c1
[1]
  inhibition: 1.04%
[2]
  inhibition: 4.44%
[3]
  inhibition: 1.35%

## CN(C)CCN(C)Cc1ccc(-c2ccc(NC(=O)c3cccc(C#N)c3)cc2)cc1
[1]
  inhibition: 3.64%
[2]
  inhibition: 2.58%
[3]
  inhibition: 0.19%

## Cc1ccc2c(=O)n(C)c(=O)n(C)c2n1
[1]
  inhibition: 6.05%
[2]
  inhibition: 2.94%
[3]
  inhibition: 1.62%

## CC(C)(C)c1ccc(N2C(N)=NC(N)=NC2(C)C)cc1
[1]
  inhibition: -0.57%
[2]
  inhibition: 0.01%
[3]
  inhibition: 1.34%

## CC(=O)Nc1ccc(OCCN(CC(C)C)c2ccc(C(F)(F)F)c(C#N)c2)c(Cl)c1
[1]
  inhibition: 6.51%
[2]
  inhibition: 10.4%
[3]
  inhibition: 8.7%

## CN(C(=O)c1snnc1-c1ccccc1)C1CCN(CCCCCNC(=O)/C=C/c2ccc(Cl)c(Cl)c2)CC1
[1]
  inhibition: 3.47%
[2]
  inhibition: 0.39%
[3]
  inhibition: 3.46%

## O=C1O[C@H](c2ccccc2)[C@H](c2ccccc2)N(C(=O)OCc2ccccc2)[C@H]1Cc1ccccc1C1CCCC1
[1]
  inhibition: 1.05%
[2]
  inhibition: 2.14%
[3]
  inhibition: 1.27%

## CC(=NNC(=N)N)c1ccc2c(c1)Cc1ccccc1-2
[1]
  inhibition: -1.01%
[2]
  inhibition: 0.42%
[3]
  inhibition: -1.5%

## CNCc1cccc2nc(-c3csc(Cc4cc(Cl)ccc4OCC(C)C)n3)[nH]c12
[1]
  inhibition: -0.53%
[2]
  inhibition: 0.5%
[3]
  inhibition: -0.08%

## CCCCCCN1CCCN(Cc2ccc(C(=O)Nc3ccc(F)c(F)c3)cc2)CC1
[1]
  inhibition: 17.1%
[2]
  inhibition: 18.5%
[3]
  inhibition: 12.9%

## c1ccc(CN2CCC(NCc3ccccc3-c3cccc(CNCc4ccc5c(c4)OCO5)c3)CC2)cc1
[1]
  inhibition: -2.53%
[2]
  inhibition: -0.36%
[3]
  inhibition: 0.7%

## N#Cc1ccc2c(c1)CCN(CCC1CCC(NC(=O)Nc3ccnc4ccccc34)CC1)C2 (stereo not given)
[1]
  inhibition: 4.82%
[2]
  inhibition: 3.39%
[3]
  inhibition: 1.75%

## Cc1cccc2nc(-c3ccc(-c4cccc(NC(=O)Nc5cccc(C#N)c5)c4)cc3)[nH]c12
[1]
  inhibition: 0.79%
[2]
  inhibition: -0.19%
[3]
  inhibition: -1.23%

## CCN(CC)CCCCOc1ccc2c(c1)C(=O)c1cc(OCCCCN(CC)CC)ccc1-2
[1]
  inhibition: 10.2%
[2]
  inhibition: 4.61%
[3]
  inhibition: 0.2%

## CN1C(=CC(=O)NC(=O)c2ccccc2)C(C)(C)c2ccccc21
[1]
  inhibition: 0.52%
[2]
  inhibition: 0.41%
[3]
  inhibition: 0.4%

## COc1cc2nc(C)nc(Nc3ccc(Oc4ccccc4)cc3)c2cc1OC
[1]
  inhibition: -2.63%
[2]
  inhibition: 2.09%
[3]
  inhibition: -1.95%

## Cc1cccc2nc(-c3cccc(-c4ccc(NC(=O)C(C)CN5CCOCC5)cc4)c3)[nH]c12 (stereo not given)
[1]
  inhibition: 3.62%
[2]
  inhibition: 2.93%
[3]
  inhibition: 4.9%

## O=C(Cn1c2ccccc2c(=O)c2ccc(Cl)cc21)Nc1ccc(C(F)(F)F)cc1
[1]
  inhibition: -0.52%
[2]
  inhibition: -1.32%
[3]
  inhibition: -1.59%
